This note sets out measurements from PubChem BioAssay AID1376 (SRMLSC, 2008).

Broadly, the inhibition is the relative decrease from the control value, in per cent.

The whole screen tested about 220,000 compounds, of which about 530 (0.24%) were called active. This excerpt belongs to a sample that is enriched for actives. Results with a measured potency or affinity are listed apart. A number with no mark means an inactive call. No stated cut-off is given here; in the data, active means inhibition above about 13%; inconclusive means no clear call, values can overlap the other calls; inactive means below that.

Sequence of Bifunctional protein GlmU (Mycobacterium tuberculosis (strain ATCC 25618 / H37Rv)) (P9WMN3 whole entry, looked up): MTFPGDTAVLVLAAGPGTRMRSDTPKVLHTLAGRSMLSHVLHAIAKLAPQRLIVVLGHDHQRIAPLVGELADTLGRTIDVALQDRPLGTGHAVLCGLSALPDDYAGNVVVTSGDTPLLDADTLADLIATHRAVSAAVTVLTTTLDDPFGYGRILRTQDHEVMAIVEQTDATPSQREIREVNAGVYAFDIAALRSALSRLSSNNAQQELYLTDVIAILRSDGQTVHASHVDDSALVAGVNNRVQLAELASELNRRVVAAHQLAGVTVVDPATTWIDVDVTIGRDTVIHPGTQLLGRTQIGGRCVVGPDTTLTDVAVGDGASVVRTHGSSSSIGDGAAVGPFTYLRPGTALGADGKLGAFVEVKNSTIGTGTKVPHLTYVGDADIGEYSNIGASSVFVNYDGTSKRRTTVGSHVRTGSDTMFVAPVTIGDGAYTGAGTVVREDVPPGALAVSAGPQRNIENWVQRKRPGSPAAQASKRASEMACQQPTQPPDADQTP

This experiment has as its target Bifunctional protein GlmU (Mycobacterium tuberculosis (strain ATCC 25618 / H37Rv)) (UniProt P9WMN3). In words: inhibition of mycobacterial GlmU enzyme – biochemical, glucosamine-1-phosphate acetyltransferase (AID 1376).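 Further: 0% = complete reaction with vehicle and 100% = reaction without substrate.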 To be noted: M. tuberculosis GlmU acetyltransferase enzyme assay; active compounds read high;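 tested at 30 µM in the primary screen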.
With `CCc1c(C)sc(NC(=O)c2ccco2)c1C(=O)N1CCOCC1`, the inhibition is 13.4% (active).

On to `O=C(Nc1cccc(Cl)c1)Nc1nnc(CSCCOc2ccc(Cl)cc2)s1`, for which the inhibition is -7.81%.

For the compound `O=C(O)c1ccccc1Nc1ccccc1C(=O)O`, the inhibition is -0.95%.

`Cc1cccc(-n2c(-c3ccco3)nc3ccccc3c2=O)n1`: the inhibition is -2%.

With `COc1ccc(Cl)cc1S(=O)(=O)NC1CC(C)(C)NC(C)(C)C1`, the inhibition was 4.3%.

In the case of `CCOC(=O)CC(=O)CSc1nc(-c2cccnc2)ccc1C#N`, the inhibition was 2.76%.

On to `CCN(CC)c1ccc(/C=c2\sc3nc4ccccc4n3c2=O)c(O)c1`, for which the inhibition was -2.52%.

In the case of `Cc1ccc2nsnc2c1S(=O)(=O)N1CCN(CCc2ccccc2)CC1`, the inhibition is -1.69%.

On to `Cc1cc(NC(=O)CCCn2nc([N+](=O)[O-])cc2C)no1`, for which the inhibition was 0.02%.

With `Cc1c2cc(O)c(=O)cc-2oc2cc(O)c(O)cc12`, the inhibition was 27.1% (active).

For `COc1ccc(CN2C(=O)NC(=O)/C(=C/c3ccc([N+](=O)[O-])s3)C2=O)cc1`, the inhibition was 6.92%.

Turning to `COC1=C(OC)C(=O)C(CCCCCCCCCCO)=C(C)C1=O`, the inhibition is -5.02%.

For `Cc1ccc(S(=O)(=O)N(C)C)cc1NC(=S)NC(=O)C12CC3CC(CC(C3)C1)C2`, the inhibition is -3.56%.

Regarding `COc1ccc(CNC(=O)CCSCc2cccc(Cl)c2)cc1`, the inhibition is 3.22%.

Regarding `Cc1cc(C)c(S(=O)(=O)/N=C2\C=CC(=O)C(Cl)=C2)c(C)c1`, the inhibition was 14.5% (active).

In the case of `Cc1ccc(OCc2ccc(C(=O)Nc3nc4ccccc4n3C)o2)c([N+](=O)[O-])c1`, the inhibition was 2.65%.

Regarding `Cc1cc(C)n2c(SCCN3C(=O)c4ccccc4C3=O)nnc2n1`, the inhibition was 0.6%.

For the compound `Cc1onc(-c2ccccc2Cl)c1C(=O)N1CCN=C1SCc1cccnc1`, the inhibition is 27.2% (active).

In the case of `Cc1ccc(C(=O)COC(=O)CNS(=O)(=O)c2ccccc2)cc1[N+](=O)[O-]`, the inhibition was -0.84%.

As for `O=C(OC1Cn2c(=O)ccc(=O)n2C1)c1ccc([N+](=O)[O-])cc1`, the inhibition was 1.59%.

As for `O=C(CN1N=C(c2ccccc2)CCC1=O)NCCN1CCc2ccccc2C1`, the inhibition was -1.06%.

Consider `Cc1ccc(NC(=O)c2cccc(C(=O)OC(C)C)n2)c(Br)c1`, for which the inhibition is -4.22%.

Turning to `CCC1=NN(C(=O)c2ccc(Br)cc2)C(O)(c2ccccc2)C1` (stereo not given), the inhibition is 1.41%.

For the compound `Cn1c(O)c(C=NC2CC(C)(C)NC(C)(C)C2)c(=O)n(C)c1=O`, the inhibition was 1.39%.

As to `COc1ccccc1C1=NN(C2=NN=C(N)Cc3ncnn32)C(O)(C(F)(F)F)C1` (stereo not given), the inhibition is -7.53%.

In the case of `O=C(O)C1Nc2c(O)cccc2C2C=CCC12` (stereo not given), the inhibition is 33.7% (active).

For `C(=N\Nc1ncnc2ccccc12)/c1ccccc1`, the inhibition was 4.18%.

For the compound `O=C(O)c1cccc2c1C(=O)c1ccccc1C2=O`, the inhibition was -4.06%.

Turning to `COc1ccc(Nc2ccc(N3C(=O)CCC3=O)cc2[N+](=O)[O-])cn1`, the inhibition is 2.73%.

Regarding `Cc1ccc(Nc2c(-c3ccc(N4CCOCC4)cc3)nc3cnccn23)cc1`, the inhibition is -2.79%.

Regarding `COc1ccc(-n2c(SCC(=O)NCCCN3CCCC3=O)nnc2C(C)N2CCCCC2)cc1` (stereo not given), the inhibition is -0.73%.

On to `CCOC(=O)c1cnc(-n2nc(C)cc2C)nc1Oc1ccc(C(=O)OC)cc1`, for which the inhibition is -2.28%.

Consider `COc1cc2c(cc1NC(=O)Cn1cnc3c1c(=O)n(C)c(=O)n3C)oc1ccccc12`, for which the inhibition is 9.92%.

For the compound `CCOc1ncccc1C(=O)Nc1nnc(C2CC2)s1`, the inhibition is 8.29%.

For the compound `Cc1cccc(OCc2nnc(SCc3cc(=O)n4cc(Br)ccc4n3)o2)c1`, the inhibition is 7.11%.

Take `CCOC(=O)CSC1=C(C#N)C(c2ccccc2OCC)C(C(=O)OCC)C(=O)N1` (stereo not given): the inhibition is 13.2% (active).

For the compound `CCOc1ccc(NC2CCN(C(C)=O)CC2)cc1`, the inhibition was 4.14%.

As to `Cc1cc(C)n(-c2ccc(C(=O)OCC(=O)Nc3ccc(S(=O)(=O)N4CCOCC4)cc3)cc2)n1`, the inhibition was 12.8% (active).

For the compound `O/C(=C\Sc1nnc(Cc2ccccc2)o1)c1ccc(Br)cc1`, the inhibition is 9.57%.

`O=[N+]([O-])c1ccc(N2CCNCC2)cc1Sc1nc2ccccc2[nH]1`: the inhibition was -3.78%.

Take `COc1ccc(C2NC(=S)NC(C)=C2C(=O)Nc2ccccn2)cc1` (stereo not given): the inhibition is 2.34%.

`COC(=O)c1ccccc1NC(=O)Nc1cccc(C)n1`: the inhibition was 1.31%.

For `O=C1CSC(=Nc2cccc(Cl)c2Cl)N1Cc1cccnc1`, the inhibition is 1.06%.

Take `O=c1c2ccccc2nc(N2CCCC2)n1-c1ccc(Cl)cc1`: the inhibition was 3.51%.

Consider `CN1C(=O)C(=Cc2ccc(Sc3ccccc3)o2)C(=O)N(C)C1=O`, for which the inhibition was -2.7%.

Consider `CCOC(=O)c1ccc(N2N=C(C)/C(=C/C=C/c3ccco3)C2=O)cc1`, for which the inhibition was 3.89%.

As for `c1ccc(CNc2ncnc3c2ncn3C2CCCCO2)cc1` (stereo not given), the inhibition is -1.2%.

Regarding `O=C(/C=C/c1ccccc1)Oc1cccc2cccnc12`, the inhibition is 0.34%.

With `O=C(NNS(=O)(=O)c1ccccc1)c1sccc1-n1cccc1`, the inhibition is -3.8%.

For `CC(C)(C)C(=O)n1nc(-c2ccccc2)oc1=O`, the inhibition was -3.45%.

With `CN(Cc1c(O)ccc2c1oc(=O)c1ccccc12)C1CCCCC1`, the inhibition was 14% (active).

Turning to `CCn1c2ccccc2c2cc(/C=N/n3cnnc3)ccc21`, the inhibition was 6.56%.

For the compound `Cc1ccc(CNC(=O)c2ccc3c(=O)[nH]c4c(C(=O)NCC5CCCO5)sc(=S)n4c3c2)cc1` (stereo not given), the inhibition was 13.2% (active).

As for `COc1ccc(NC(=O)C(CCS(C)(=O)=O)NC(C)=O)cc1` (stereo not given), the inhibition is 18.3% (active).

Consider `O=C1S/C(=C\c2ccc(Cl)cc2)C(=O)N1CCn1cnnn1`, for which the inhibition is -3.11%.

Take `NC(=O)c1ccccc1NC(=O)CS(=O)(=O)Cc1ccccc1`: the inhibition was 14.6% (active).

Turning to `Cc1nc2nc3c(cn2n1)C(=O)CC(c1ccccc1)C3` (stereo not given), the inhibition is 15% (active).

As to `COC(=O)c1nnn(-c2nc(N3CCOCC3)nc(N3CCOCC3)n2)c1C`, the inhibition was 0.09%.

For `O=c1cc(-c2ccc(O)cc2)oc2ccc(O)cc12`, the inhibition is -0.88%.

Regarding `COC(=O)N/N=C/c1c(C)nn(-c2cccc(Cl)c2)c1Cl`, the inhibition was -2.28%.

As to `N#Cc1c(Nc2ccc(Cl)cc2)s[nH]c1=O`, the inhibition was 4.63%.

On to `Cc1nc(S/C(=C/c2ccc(-c3ccc(Cl)cc3)o2)C(=O)O)n[nH]1`, for which the inhibition is -0.27%.

Turning to `O=C1c2ccccc2CC1(Cc1ccccc1)Cc1ccccc1`, the inhibition is -4.43%.

For `O=C(NCc1ccc(F)cc1)c1ccc(CS(=O)(=O)Cc2ccc(F)cc2)o1`, the inhibition is 0.32%.

On to `CCCc1cc(NCC2CCCO2)n2c(nc3ccccc32)c1C#N` (stereo not given), for which the inhibition was 7.14%.
